These results are taken from PubChem BioAssay (NCATS).

What all share (test): Cytotoxic Profiling of Annotated Libraries Using Quantitative High-Throughput Screening (AID 1296008); also: nearly all actives have a fitted effect of over 60% in size
Common to all, as to conditions: Five cell lines viability, CellTiter-Glo ATP luminescence, 48-72 h; max response: active compounds read low
In general terms: Cellular ATP, detected with luciferase, serves as a proxy for viable cell number.

The subject of one test is CRL-7250. A digest of the protocol: (§1)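 Cytotoxicity was measured as CellTiter-Glo ATP luminescence, read after 10 min at room temperature. Compound treatment of the cells lasted 48 or 72 hr at 37 degrees Celsius in a qHTS format.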
The test system of a further test is HEK293. The essentials: as §1
In another test the test system is HaCat. A digest of the protocol: as §1
In a further test the test system is KB-3-1. The essentials:
as §1

Another test concerns NIH3T3. A digest of the protocol:
as §1

Molecules are shown by their SMILES. Records with an inconclusive call do not appear. Unmarked numbers belong to inactive results. Active and inactive are the calls of the source. Calls follow the shape of the dose curve; as a rule, active = well fitted inhibition curve with a large enough effect; inconclusive = small, poorly fitted or top-dose-only effect; inactive = flat fitted curve, though single readings scatter.
% is scaled to controls: 0 for no effect and ±100 for the full control effect; potency is read from the fitted curve at half-maximal effect.

With `N#C[C@@H]1C[C@H](F)CN1C(=O)CNC1[C@H]2CN(C(=O)c3ccc(F)cc3)C[C@@H]12` (stereo not given in full), the max response in the test with CRL-7250 was -1.2%; with HEK293, 2.87%; in the test with HaCat, -7.89%; in the test on KB-3-1, 1.86%; in the test with NIH3T3, -2.06%.

For the compound `CC(=O)OC[C@]12[C@H](OC(C)=O)C(=O)[C@@H]3[C@@H](OC(C)=O)[C@@]14O[C@@]3(C)COC(=O)c1cccnc1[C@@H](C)[C@H](C)C(=O)O[C@@H]([C@H](O)[C@@H]2OC(C)=O)[C@]4(C)O`, the max response in the test with CRL-7250 is 0.341%; in the test on HEK293 it was -0.596%; in the test with HaCat it was -0.606%; in the test on KB-3-1 it was -8.82%; with NIH3T3, -21%.

Regarding `CCOc1ccc(S(=O)(=O)n2c(C)nc3ccccc32)cc1`, the max response in the test on CRL-7250 was -1.87%; in the test with HEK293, -8.26%; in the test on HaCat, -31.1%; in the test on KB-3-1 it was -3.74%; in the test with NIH3T3, -7.13%.

On to `CCC(Nc1ncnc2nc[nH]c12)c1nc2cccc(F)c2c(=O)n1-c1ccccc1` (stereo not given), for which the max response in the test with CRL-7250 was -7.4%; with HEK293 it was -7.81%; in the test on HaCat, -6.65%. The compound was called inactive with KB-3-1.

With `CC[C@]1(O)CC2CN(CCc3c([nH]c4ccccc34)[C@@](C(=O)OC)(c3cc4c(cc3OC)N(C=O)[C@H]3[C@@](O)(C(=O)OC)[C@H](OC(C)=O)[C@]5(CC)C=CCN6CC[C@]43[C@@H]65)C2)C1` (stereo not given in full), the results for the Potency in the test with CRL-7250, in the test with HEK293 and with KB-3-1 were 64 nM (active), 32.1 nM (active) and 8.1 nM (active), respectively. In the test with HaCat, the max response was 3.94%.

Consider `Cc1ccccc1CN1C2=NCCN2C(=O)C2=C1CCN(Cc1ccccc1)C2`, for which the max response was -16.8% with CRL-7250; -7.79% in the test on HEK293; -42.7% in the test with HaCat; -23.4% with KB-3-1; -0.888% with NIH3T3.

In the case of `COC(=O)C(C)C1CCC2(C)C(=O)C=CC(C)(O)C2C1O` (stereo not given), the compound was called inactive in the test on CRL-7250 and in the test with KB-3-1. Further, the values for the max response in the test with HEK293, with HaCat and with NIH3T3 were -6.36%, 4.7% and 2.97%, respectively.

Take `CNS(=O)(=O)c1ccccc1Nc1nc(Nc2ccc(N3CCN(C)CC3)cc2OC)ncc1Cl`: the Potency is 1460 nM (active) in the test with CRL-7250, 1300 nM (active) in the test with HEK293, 2590 nM (active) in the test with HaCat and 920 nM (active) with KB-3-1.

As for `COc1ccc(-c2c(-c3cc(C(=O)O)ccn3)ncn2C)cc1`, the max response is 4.8% in the test on CRL-7250, -1.7% with HEK293, -1.2% in the test with HaCat and 4.75% in the test with KB-3-1.

With `CC1(C)CC[C@]2(C(=O)O[C@@H]3O[C@H](CO)[C@@H](O)[C@H](O)[C@H]3O)CC[C@]3(C)C(=CCC4[C@@]5(C)C[C@@H](O)[C@H](O)C(C)(C)C5[C@H](O)C[C@]43C)[C@@H]2[C@@H]1O` (stereo not given in full), the compound was called inactive with CRL-7250 and with KB-3-1. Also, the values for the max response in the test with HEK293, in the test with HaCat and in the test on NIH3T3 were 1.53%, 0.337% and -3.1%, respectively.

As to `C=CC(C)(O)CC/C=C(\C)C(=O)OC1C(O)C(CO)OC(OC(=O)C23CCC(C)(C)CC2C2=CCC4C5(C)CCC(OC6OC(COC7OCC(OC(C)=O)C(O)C7OC7OC(COC(C)=O)C(O)C(O)C7O)C(O)C(O)C6O)C(C)(C)C5CCC4(C)C2(C)C(O)C3O)C1OC1OCC(OC2OCC(O)C(OC3OCC(O)C(O)C3O)C2O)C(O)C1O` (stereo not given), the max response in the test on CRL-7250 is -9.65%; in the test with HEK293, -3.37%; in the test on HaCat, -19.8%; with KB-3-1, 4.25%; in the test with NIH3T3, -2.07%.

Consider `CC1=CC2C(CC1OC1OC(CO)C(O)C(O)C1O)C(C)CC(=O)C2C(C)C` (stereo not given), for which the max response in the test on CRL-7250 was 0.564%; in the test on HEK293, -0.187%; with HaCat, -4.3%; in the test with NIH3T3, 1.5%. The result in the test with KB-3-1 was inactive.

Regarding `CC(=O)CC1CCC(C(C)C(=O)OCC(O)CO)O1` (stereo not given), the max response in the test with CRL-7250 was 2.08%; in the test with HEK293 it was -3.6%; with HaCat, -2.79%; in the test on NIH3T3, -24.7%. Moreover, in the test on KB-3-1, the compound was called inactive.

For the compound `C[C@]1(CO)CCC[C@]2(C)C3=C(CCC12)COC3` (stereo not given in full), the max response with CRL-7250 was -5.66%; in the test on HEK293, -9.57%; with HaCat it was -11.9%; in the test with KB-3-1, 5.06%; with NIH3T3, 4.03%.

For `COC(=O)/C=C/C12COC(C)(C)C1C(O)C(OC(C)=O)C1(C)C2CCC2(C)C(c3ccoc3)OC(=O)C3OC321` (stereo not given), the max response in the test on CRL-7250 was -1.53%; in the test with HEK293 it was -22.6%; in the test on HaCat it was -1.09%; in the test on KB-3-1, -5.77%; with NIH3T3 it was -16.9%.

With `CCOc1cc(C(=O)N2CCC(N3CCN(C)CC3)CC2)ccc1Nc1ncc2c(n1)N(C1CCCC1)c1ccccc1C(=O)N2C`, the Potency with CRL-7250 was 10300 nM (active); in the test with HEK293, 11600 nM (active); in the test with KB-3-1, 23100 nM (active). In the test on HaCat, the max response was -1.5%.

`CC(CO)C1CCC2(C)CC3C(CO)CC(O)C3C(C)(O)C/C=C/12` (stereo not given): the max response is -6.97% in the test on CRL-7250, -10.5% with HEK293, -5.8% in the test on HaCat and 0.217% in the test on NIH3T3. In addition, the outcome in the test with KB-3-1 was inactive.

Turning to `CC(=O)c1cc2c(cc1O)OC(C)(C)C=C2`, the outcome with CRL-7250 and in the test with KB-3-1 was inactive. Also, the results for the max response in the test with HEK293, in the test with HaCat and with NIH3T3 were 0.43%, -16.3% and -4.07%, respectively.

For the compound `O=C(O)/C=C/c1cc2c(cc1O[C@@H]1O[C@H](CO)[C@@H](O)[C@H](O)[C@H]1O)OCO2`, the max response with CRL-7250 is 4.22%; with HEK293 it was 2.33%; in the test on HaCat, 0.0176%; in the test with KB-3-1, 8.77%; in the test on NIH3T3, 4.44%.
